# Screening data deposited in PubChem BioAssay by several laboratories.
# Only a selection was taken, and hits are over-represented in it overall.
# Calb biofilm kill – kills Candida albicans biofilms. C. albicans biofilm + clotrimazole, Alamar Blue. inhibition, % at 6 µM. hit rate 0.14% among 85,000;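 active = inhibition above 20%; inactive = inhibition below 20%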;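 note: preformed 24 hr biofilms exposed to compound for 48 hr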
# FXIa inh mix – inhibitors of human coagulation factor XIa, pooled mixtures | P03951 | purified FXIa, fluorogenic substrate | inhibition, % at 5 µM | hit rate 0.19% among 62,000 | AID 680;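 note: each value is inhibition by a whole ten-compound pool holding the compound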
# D1 allo mod – D1 dopamine receptor (human) allosteric modulation | B-score at 10 µM | hit rate 5.9% among 58,000 | AID 641 | HEK293 D1, CRE-luciferase, dopamine EC30 potentiation; actives deviate in either direction | P21728;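 active = luminescence count or its row- and column-corrected plate score outside the 99.7% band of the plate's sample wells, on either side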
# HePTP inhibitor – human HePTP phosphatase inhibition | P35236 | recombinant HePTP phosphatase activity, OD absorbance | inhibition, % at 20 µM | hit rate 0.64% among 110,000 | AID 521; in the data active = inhibition above about 50%
# FXIIa inh mix – blocks human factor XIIa in pooled compound mixtures | inhibition, % at 5 µM | purified FXIIa, fluorogenic substrate | hit rate 0.2% among 62,000 | P00748
# Target sequence (P00748 20-372 limits assumed): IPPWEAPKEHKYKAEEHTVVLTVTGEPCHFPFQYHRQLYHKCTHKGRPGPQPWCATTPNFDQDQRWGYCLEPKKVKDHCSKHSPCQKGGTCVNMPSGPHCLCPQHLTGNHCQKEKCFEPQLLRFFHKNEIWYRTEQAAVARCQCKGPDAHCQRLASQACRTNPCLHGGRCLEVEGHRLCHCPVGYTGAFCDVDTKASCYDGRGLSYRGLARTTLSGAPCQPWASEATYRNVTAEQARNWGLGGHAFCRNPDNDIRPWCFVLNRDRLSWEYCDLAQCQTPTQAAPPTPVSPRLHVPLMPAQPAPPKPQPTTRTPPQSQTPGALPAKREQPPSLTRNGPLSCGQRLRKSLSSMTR
# Target sequence (P00748 373-615 limits assumed): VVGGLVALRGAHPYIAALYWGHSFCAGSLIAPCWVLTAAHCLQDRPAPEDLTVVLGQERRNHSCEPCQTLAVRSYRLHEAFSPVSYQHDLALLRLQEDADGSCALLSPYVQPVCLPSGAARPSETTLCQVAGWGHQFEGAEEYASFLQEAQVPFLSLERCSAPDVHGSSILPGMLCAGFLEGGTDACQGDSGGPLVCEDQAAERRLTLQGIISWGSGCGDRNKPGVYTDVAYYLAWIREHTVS
# TNAP act mid DEA – human TNAP activation, intermediate phosphate acceptor; purified TNAP, CDP-star luminescence, 100 mM DEA, 30 min; hits give high values; scale: 0 levamisole-inhibited, 1 vehicle-only enzyme; activation factor at 20 µM; 64,000 tested, under 10 active;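 active = activation factor of at least 2 at 20 µM, relative to controls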
# D1 PAM confirm – D1 receptor (human) allosteric modulation, confirmed | luminescence at 10 µM | hit rate 88% among 2,200 | shares compounds with D1 allo mod | HEK293 D1 CRE-luciferase, dopamine EC30 potentiation; hits give high values;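 active = luminescence in either of two replicates above the same-plate mean plus 3 SD of the low-dose dopamine control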
# D1 no dopamine – activates D1 CRE-luciferase signal without dopamine present; shares compounds with D1 allo mod; HEK293 D1 CRE-luciferase, luminescence, no dopamine; hits give high values; AID 646; hit rate 0.8% among 1,900; luminescence at 10 µM; in the data active = luminescence above about 3900
# Isoprot counter – alters isoproterenol CRE-luciferase response in HEK293 cells; shares compounds with D1 allo mod; hit rate 63% among 2,200; HEK293 D1 CRE-luciferase, isoproterenol EC30 counter-screen; hits give high values; luminescence at 10 µM;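 active = luminescence in either replicate above plate mean of wells with a partly effective reference agonist dose plus 3 SD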;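 note: isoproterenol raises cAMP through native beta-adrenoceptor Gs so signal bypasses D1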
# Numbers stand for hits; . = inactive; ? = inconclusive; / = no result shown. Cut-off read from the data, not from the text of the source, unless noted: active = inhibition above about 20% (passing the limit was not always enough); inactive = the rest.
SMILES,Calb biofilm kill,FXIa inh mix,D1 allo mod,HePTP inhibitor,FXIIa inh mix,TNAP act mid DEA,D1 PAM confirm,D1 no dopamine,Isoprot counter
CCOc1ccc(S(=O)(=O)N(CC(=O)N(CC)CC)c2ccc(C)cc2)cc1,/,/,/,.,/,/,/,/,/
C=CCSc1nnc(-c2ccc(Cl)cc2Cl)o1,.,.,.,.,.,.,/,/,/
CCNc1nc(NC(C)(C)C)nc(N(CC)n2cnnc2)n1,.,.,2.7,.,.,.,8308,.,.
O=C1c2ccccc2-c2onc3ccc(NCCCn4ccnc4)c1c23,.,.,3.9,?,.,.,11264,.,.
CCOc1cccc2cc(C(=O)Nc3cc(C)on3)c(=O)oc12,.,.,2.6,.,.,.,.,.,.
O=C(CSc1nnc(COc2ccc(F)cc2)o1)N1c2ccccc2CCc2ccccc21,.,.,4.01,.,.,.,13460,.,.
COc1ccc(-c2noc(COc3ccc(C)c(C)c3)n2)cc1OC,.,.,4.5,.,.,.,9288,/,3352
Cc1cc(C)n(-c2nc3c(c(=O)[nH]c(=O)n3C)n2Cc2ccccc2)n1,.,.,7.9,.,.,.,11052,.,3104
CCNc1nc(NC(C)C)nc(N(C#N)CCOc2ccccc2)n1,.,/,/,/,/,/,/,/,/
O=C(CCCN1C(=O)/C(=C/c2ccccc2)SC1=S)Nc1ccccc1,/,/,/,.,/,/,/,/,/
Cc1ccc(-c2c(C#N)c(SCC(=O)c3ccc(O)c(O)c3)nc3c2CCCC3)o1,/,/,/,.,/,/,/,/,/
CC(C)Nc1nc(NC(C)C)nc(N(C)C#N)n1,.,.,16,.,.,.,21628,.,3796
CCOC(=O)c1c(C)nc(-c2ccccc2)nc1N,/,.,4.07,.,.,.,8680,.,3172
CC(C)C1N=C2c3ccccc3N=C(SCc3cc(=O)n4ccccc4n3)N2C1=O (stereo unspecified),.,.,.,.,.,.,/,/,/
O=C(O)c1ccc(-c2ccc(O)c(F)c2)cc1,.,.,5.9,.,.,.,7760,.,2940
Cc1noc(C)c1COc1cccc(C(=O)OCCOc2ccc(F)cc2)c1,.,.,.,.,.,.,/,/,/
COc1ccccc1CNC(=O)c1oc2ccc(S(=O)(=O)N3CCCC3)cc2c1C,.,.,30,.,.,.,19660,.,7368
CCOC(=O)c1c(C)oc2cc(Br)c(O)c(Br)c12,.,.,7.91,.,.,.,9840,.,.
Clc1ccc(N2CCN(N=Cc3cccc(Cl)c3)CC2)cc1,/,/,/,.,/,/,/,/,/
COc1cc(OC)c(/C=C2\SC(=Nc3ccc(C)c(Cl)c3)NC2=O)cc1Br,/,/,/,.,/,/,/,/,/
COc1cccc(N2CCN(c3ncnc4c3[nH]c3ccccc34)CC2C)c1 (stereo unspecified),/,/,/,.,/,.,/,/,/
Cc1ccc(S(=O)(=O)NCCSc2ccccn2)cc1[N+](=O)[O-],/,/,/,.,/,/,/,/,/
O=C(Nc1ccc(-c2nc3ccccc3s2)cc1)c1cc2ccccc2o1,/,/,/,.,/,/,/,/,/
CCOC(=O)C1CCCN(C(=O)c2cc(Nc3ccc(OC)c(OC)c3)nc3ccccc23)C1 (stereo unspecified),.,.,4,.,.,.,12712,.,4088
Cc1cc(C)nc(Sc2ccc3nnc(C(F)(F)C(F)(F)C(F)(F)F)n3n2)n1,.,.,.,.,.,.,/,/,/
SMILES,Calb biofilm kill,FXIa inh mix,D1 allo mod,HePTP inhibitor,FXIIa inh mix,TNAP act mid DEA,D1 PAM confirm,D1 no dopamine,Isoprot counter
CN(c1ccccc1)c1nc(N2CCCC2)nc(-n2ccnc2)n1,.,.,4.9,.,.,.,11496,.,3908
COc1ccc(-c2nnc3sc(CN4C(=O)c5ccccc5C4=O)nn23)cc1,.,.,.,.,.,.,/,/,/
CCc1nn(CCCC(=O)N2CCc3ccccc3C2)c(=O)c2cc3occc3n12,/,.,2.9,.,.,.,10688,.,.
O=C(COc1ccc(Br)cc1)Nc1ccc(OC(F)(F)F)cc1,/,/,/,.,/,/,/,/,/
CC1(C)C(c2cccs2)=NC(c2ccccc2)N1O (stereo unspecified),.,.,3.6,.,.,.,9348,/,2900
O=C(C1COc2ccccc2O1)N1CCOCC1 (stereo unspecified),.,.,.,.,.,.,/,/,/
COc1ccc(-c2noc(CCC(=O)Nc3cccnc3)n2)cc1OC,.,.,4.7,.,.,.,17976,.,.
FC(F)(F)c1nnc2ccc(N3CCCCCC3)nn12,.,.,3.5,.,.,.,8220,.,3372
Cc1ccc(-n2ncc3c(=O)[nH]c(SC(C)C)nc32)cc1,.,.,17.5,.,.,.,12920,.,3760
CCOC(=O)C1=C(C)N=c2s/c(=C\c3cccc([N+](=O)[O-])c3)c(=O)n2C1c1ccc(C)cc1 (stereo unspecified),/,/,/,.,/,/,/,/,/
O=C(O)c1cn(C2CC2)c2cc(N3CCOCC3)c(F)cc2c1=O,.,/,/,/,/,/,/,/,/
CCOC(=O)c1sc(=S)n(C)c1C,.,/,/,/,/,/,/,/,/
N#Cc1c2c(c(NCCN3CCOCC3)n3c1nc1ccccc13)CCCC2,.,.,3.5,.,.,.,15848,.,11096
CC(C)n1c(SCC(=O)Nc2ccc3c(c2)OCO3)nc2c1c(=O)n(C)c(=O)n2C,.,.,9.1,.,.,.,7904,.,3648
O=C(Cc1cccs1)N1CCCC(c2nc3c(nnn3Cc3cccc(Cl)c3)c(=O)[nH]2)C1 (stereo unspecified),.,.,.,.,.,.,/,/,/
COc1ccc(CC(=O)Nc2c3c(nn2-c2cccc(C)c2C)CS(=O)(=O)C3)cc1,.,.,.,.,.,.,/,/,/
CCOc1ccc(N2C(=O)/C(=C/c3ccc(-c4cc([N+](=O)[O-])ccc4Cl)o3)C(=O)NC2=S)cc1,/,/,/,.,/,/,/,/,/
Cc1sc(NC(=O)CSc2nnc(COc3ccccc3)n2C)c(C#N)c1C,.,.,6.8,.,.,.,.,.,.
O=c1c2ccccc2n(Cc2ccc(Cl)cc2)c(=O)n1Cc1ccco1,.,.,8.51,.,.,.,16764,.,3544
CCOc1ccc(S(=O)(=O)N(CC(=O)Nc2ccc(C(C)=O)cc2)c2ccc(C)cc2)cc1,/,/,/,.,/,/,/,/,/
CC1Cc2ccccc2N1C(=O)c1ccc2snnc2c1 (stereo unspecified),.,.,15,.,.,.,13280,.,3936
Cc1cc(C)n(-c2ncc(-c3ccccc3)nn2)n1,.,.,4.5,.,.,.,6696,/,.
CCCc1[nH]nc2c1C1(CCN(C(=O)OCc3ccccc3)CC1)C(C#N)=C(N)O2,.,.,2.5,.,.,.,8040,.,4244
COC(=O)C1=C(C)Nc2cc(C(F)(F)F)ccc2S1,/,/,/,.,/,/,/,/,/
CCCn1nc(NS(C)(=O)=O)c2cc3cccc(C)c3nc21,.,.,16,.,.,.,16772,.,3468
O=C1c2ccccc2C(Nc2ccc(F)c(Cl)c2)N1Cc1ccco1 (stereo unspecified),.,.,.,.,.,.,/,/,/
